Molecules are shown by their SMILES. Out of some 2,100 compounds screened, about 300 (14%) were called active. Roughly 2% stayed inconclusive and do not appear here.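 The calls were made as follows: active = every replicate test run called active, with the signal falling and half-maximal concentration within twice the top valid dose; inconclusive = the replicate test runs disagree in their calls; inactive = every test run inactive, including effects in the opposite direction.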 A selection follows. Potency and affinity values are given separately.

This test can be described thus: reduced cellular PGC1a acetyl-lysine signal – cell-based, cherry-picked samples, dose response (AID 720514).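 Also: 0% = neutral control wells and -100% = positive control wells; actives lower the acetylation signal so they count as inhibitors of PGC1a acetylation.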 The note with it: U2OS PGC1a acetylation, AlphaLISA, overnight; series mostly up to 19.5 µM; activity change, negative = inhibition: at the top concentration. (In Alpha technology, singlet oxygen from a donor bead excites a nearby acceptor bead.)
As to `Cc1c(C(=O)NCCSCc2c(F)cccc2Cl)cnn1-c1ccc(Cl)cc1`, the “activity change, negative = inhibition” value is 111% (inactive).
Turning to `CC1CN(S(=O)(=O)c2ccc(C(=O)NCCCn3ccnc3)cc2)CC(C)O1` (configuration not stated), the “activity change, negative = inhibition” value was 293% (inactive).
The result for `O=C(c1cccc([N+](=O)[O-])c1)N1CCc2ccccc21` reads 48% (inactive); that for `CCN(CC)CC(=O)N1c2ccccc2CCc2ccc(NC(=O)c3cc(OC)c(OC)c(OC)c3)cc21`, 49.2% (inactive); that for `CC(C)(C)c1ccc(NC(=O)N2CCN(c3ccc([N+](=O)[O-])cn3)CC2)cc1`, 138% (inactive).
On to `Cc1noc(C)c1S(=O)(=O)Nc1ccc2c(c1)C(=O)N([C@H](C)CO)C[C@H](C)[C@H](CN(C)C(=O)c1ccncc1)OCCCC[C@@H](C)O2`, for which the “activity change, negative = inhibition” value was 23.5% (inactive).
`C[C@@H]1CCCCO[C@@H](CN(C)CC2CC2)[C@H](C)CN([C@H](C)CO)C(=O)c2cc(NS(=O)(=O)c3ccccc3)ccc2O1`: the “activity change, negative = inhibition” value is 39.4% (inactive).
In the case of `Cc1noc(C)c1S(=O)(=O)Nc1ccc2c(c1)C(=O)N([C@@H](C)CO)C[C@@H](C)[C@@H](CN(C)Cc1ccc3c(c1)OCO3)OCCCC[C@@H](C)O2` it was 52% (inactive); in that of `C[C@@H]1CCCCO[C@@H](CN(C)Cc2ccc(Cl)c(Cl)c2)[C@H](C)CN([C@@H](C)CO)C(=O)c2cc(NC(=O)CCC(F)(F)F)ccc2O1`, 32.3% (inactive); in that of `C[C@@H]1CN([C@H](C)CO)C(=O)c2cc(N(C)C)ccc2O[C@@H](C)CCCCO[C@H]1CN(C)C(=O)Cc1ccccc1`, 77.6% (inactive).
On to `Cc1ccc(S(=O)(=O)Nc2ccc3c(c2)C(=O)N([C@@H](C)CO)C[C@@H](C)[C@H](CN(C)C(=O)Nc2cccc4ccccc24)OCCCC[C@H](C)O3)cc1`, for which the “activity change, negative = inhibition” value was 58.5% (inactive).
As to `CNC[C@H]1OCCCC[C@@H](C)Oc2ccc(NS(=O)(=O)c3ccccc3)cc2C(=O)N([C@H](C)CO)C[C@@H]1C`, the “activity change, negative = inhibition” value is 48.2% [at 21 µM] (inactive).
As for `O=C(OCc1nc2ccsc2c(=O)[nH]1)c1cccc(S(=O)(=O)N2CCOCC2)c1`, the “activity change, negative = inhibition” value was 5.56% (inactive).
Take `NCC[C@H]1CC[C@@H](NC(=O)C2CCCCC2)[C@@H](CO)O1`: the “activity change, negative = inhibition” value is 27.4% (inactive).
Take `O=C(C[C@H]1CC[C@H]2[C@@H](COC[C@@H](O)CN2C(=O)c2cc(Cl)cc(Cl)c2)O1)N1CCc2ccccc2C1`: the “activity change, negative = inhibition” value is 79.8% (inactive).
The result for `COc1ccc(NC(=O)Cn2ncc(Cl)c(Cl)c2=O)cc1S(=O)(=O)N1CCOCC1` reads 67.1% [at 10 µM] (inactive); that for `CCc1nnc(NC(=O)Cc2ccc(S(=O)(=O)N3CCCCC3)cc2)s1`, 44% (inactive); that for `N#Cc1ccccc1COC(=O)c1ccc2c(c1)OCCO2`, 163% (inactive).
As for `Fc1ccc(-c2nn3c(C4COc5ccccc5O4)nnc3s2)cc1` (configuration not stated), the “activity change, negative = inhibition” value is 135% (inactive).
As for `COc1ccc2c(c1)C(C)=CC(C)(C)N2S(=O)(=O)c1ccc(Br)cc1`, the “activity change, negative = inhibition” value was 49.3% [at 10 µM] (inactive).
The result for `OC(COc1ccc(CNCCc2ccc(C(F)(F)F)cc2)cc1)CN1CCCCC1` (configuration not stated) reads 33.5% (inactive); that for `CC1(C)CC(=O)C2=C(C1)Nc1ccccc1N1C(=O)c3ccccc3C21` (configuration not stated), 65.3% (inactive); that for `O=C(NCc1csc(-c2cccs2)n1)c1cccc(Cl)c1`, 53.2% [at 10 µM] (inactive).
The result for `CN1OC(COC(=O)c2ccccc2)CC1c1ccccc1` (configuration not stated) reads 23.1% (inactive); that for `CCC(=O)Nc1ccc(C(=O)Cn2ncc(Cl)c(Cl)c2=O)cc1`, 69% (inactive); that for `O=S(=O)(c1ccccc1)N(CC(F)(F)F)c1ccc(C(O)(C(F)(F)F)C(F)(F)F)cc1`, 84.8% (inactive).
For the compound `COc1ccc(NC(=O)C2(C)Cc3c(-c4cccc(NC(C)=O)c4)ccnc3O2)cc1` (configuration not stated), the “activity change, negative = inhibition” value was 53.5% (inactive).
Regarding `CCOC(=O)C1=CC[C@@H](c2ccccc2)N(S(=O)(=O)c2ccc(C)cc2)[C@H]1c1cccc(OC)c1`, the “activity change, negative = inhibition” value is 58.4% (inactive).
The result for `Cc1csc(NC(=O)CSc2nsc(SCC(=O)Nc3nc(C)cs3)c2C#N)n1` reads 75% (inactive); that for `CN1CCN(c2ccc(CNC(=O)c3ccc(-c4ccnn4C)c4ccoc34)cc2)CC1`, 66.9% (inactive); that for `COc1cc(CN2CCCC(CO)(Cc3cccc(Cl)c3)C2)cc2c1OCO2` (configuration not stated), 61.2% (inactive).
Take `CCOc1ccc(N(C)S(=O)(=O)c2cc(-c3cc(C)no3)ccc2C(C)C)cc1`: the “activity change, negative = inhibition” value is 144% (inactive).
With `C[C@@H]1CN([C@@H](C)CO)C(=O)c2c(c3ccccc3n2C)-c2ccccc2CO[C@@H]1CN(C)C(=O)Nc1ccc2c(c1)OCO2`, the “activity change, negative = inhibition” value was 163% [at 21 µM] (inactive).
Regarding `COC(=O)c1cc(S(=O)(=O)N2CCN(c3ccc(C(C)=O)cc3)CC2)c[nH]1`, the “activity change, negative = inhibition” value is 112% (inactive).
For `CCC(=O)N(CC)c1nc(-c2ccc(OC)cc2)cs1`, the “activity change, negative = inhibition” value was 58.5% (inactive).
In the case of `CSc1nc(NCc2ccco2)c2ccccc2n1` it was 41.5% (inactive).
As for `Cc1ccc2oc(-c3ccc(NC(=O)c4cccnc4)cc3)nc2c1`, the “activity change, negative = inhibition” value is 276% (inactive).
For `CC(C)CCNc1nc(N2CCCC2)c2c(c1C#N)CCN(C)C2`, the “activity change, negative = inhibition” value is 68.1% [at 10 µM] (inactive).
For the compound `COc1ccccc1CN1CCCC(C(=O)N(C)Cc2ccccc2)C1` (configuration not stated), the “activity change, negative = inhibition” value was 56.3% [at 10 µM] (inactive).
As for `CC/C(=C(\c1ccc(O)cc1)c1ccc(OCCN(C)C)cc1)c1ccccc1`, the “activity change, negative = inhibition” value was 137% [at 10 µM] (inactive).
In the case of `COc1ccc(CCC(=O)NCCS(=O)(=O)N2CCN(c3ccccc3)CC2)cc1`, the “activity change, negative = inhibition” value is 49.9% (inactive).
For the compound `OC(c1ccccc1)(C1CCCCC1)C(CN1CCOCC1)c1ccccc1` (configuration not stated), the “activity change, negative = inhibition” value is 75.2% [at 10 µM] (inactive).
Regarding `CCN1CCN(C(=O)c2ccc3c(=O)n(CCC4=CCCCC4)c(=O)[nH]c3c2)CC1`, the “activity change, negative = inhibition” value is 90.2% (inactive).
In the case of `O=[N+]([O-])c1ccc(N2CCN(CC3CCCCC3)CC2)cc1` it was 41.3% (inactive); in that of `c1ccc(Cn2nnnc2C(c2cccs2)N2CCCCCC2)cc1` (configuration not stated), 44.4% (inactive); in that of `COc1ccc(-n2nnnc2CNC(=O)c2ccc3ccccc3c2)cc1`, 48.8% [at 10 µM] (inactive).
The result for `CC(C)C(c1nnnn1Cc1ccccc1)N(Cc1ccco1)Cc1cccs1` (configuration not stated) reads 141% (inactive).
As for `COc1ccc(C(c2nnnn2C2CCCC2)N2CCC(C)CC2)c(OC)c1` (configuration not stated), the “activity change, negative = inhibition” value is 74.1% (inactive).
For `c1ccc(CN2OCC3Cn4c(nc5ccccc54)C32)cc1` (configuration not stated), the “activity change, negative = inhibition” value was 31.5% (inactive).
Take `c1ccc(C(c2nnnn2Cc2cccs2)N2CCN(C3CCCC3)CC2)cc1` (configuration not stated): the “activity change, negative = inhibition” value was 49.8% (inactive).
Take `COc1cccc(CN2C[C@@H]3N[C@H](C2)C3c2ccc(-c3ccccc3F)cc2)c1` (some centres not stated): the “activity change, negative = inhibition” value was 46.1% (inactive).
Take `CCOC(=O)Cn1cnc2scc(-c3ccccc3)c2c1=O`: the “activity change, negative = inhibition” value was 18% (inactive).
`O=C(Cc1ccccc1)Nc1nc(-c2ccc(F)c(F)c2)cs1`: the “activity change, negative = inhibition” value is 75% (inactive).
For the compound `COc1cccc(-c2ccc(C3[C@@H]4CN(Cc5ccccn5)C[C@H]3N4)cc2)c1` (some centres not stated), the “activity change, negative = inhibition” value is 59.2% (inactive).
Regarding `COc1cccc(CN2C[C@@H]3N[C@H](C2)C3c2ccc(-c3cccc(C#N)c3)cc2)c1` (some centres not stated), the “activity change, negative = inhibition” value was 79.6% (inactive).
`Cc1cccc(-c2ccc(C3[C@@H]4CN(C(=O)C5CCCCC5)C[C@H]3N4)cc2)c1` (some centres not stated): the “activity change, negative = inhibition” value is 58.1% [at 10 µM] (inactive).
The result for `COc1ccccc1CN1C[C@@H]2N[C@H](C1)C2c1ccc(-c2ccccc2OC)cc1` (some centres not stated) reads 40.7% [at 21 µM] (inactive).

For the origin of these results see PubChem BioAssay AID720514 (Broad Institute, 2013).
